These results are taken from PubChem BioAssay AID602292 (National Center for Advancing Translational Sciences (NCATS), 2012).

Screen size: about 1,300 compounds; about 380 (29%) were called active. Not shown: some 37% with an inconclusive outcome. Calls come from the whole dose curve; as a rule, active = well fitted inhibition curve with a large enough effect; inconclusive = small, poorly fitted or top-dose-only effect; inactive = flat fitted curve, though single readings scatter. The list shows a part of the results. Where a call stands in place of a potency, no number is given.
Potency is the fitted concentration of half-maximal effect.

Thyrotropin receptor (Homo sapiens), sequence (P16473 whole entry, looked up): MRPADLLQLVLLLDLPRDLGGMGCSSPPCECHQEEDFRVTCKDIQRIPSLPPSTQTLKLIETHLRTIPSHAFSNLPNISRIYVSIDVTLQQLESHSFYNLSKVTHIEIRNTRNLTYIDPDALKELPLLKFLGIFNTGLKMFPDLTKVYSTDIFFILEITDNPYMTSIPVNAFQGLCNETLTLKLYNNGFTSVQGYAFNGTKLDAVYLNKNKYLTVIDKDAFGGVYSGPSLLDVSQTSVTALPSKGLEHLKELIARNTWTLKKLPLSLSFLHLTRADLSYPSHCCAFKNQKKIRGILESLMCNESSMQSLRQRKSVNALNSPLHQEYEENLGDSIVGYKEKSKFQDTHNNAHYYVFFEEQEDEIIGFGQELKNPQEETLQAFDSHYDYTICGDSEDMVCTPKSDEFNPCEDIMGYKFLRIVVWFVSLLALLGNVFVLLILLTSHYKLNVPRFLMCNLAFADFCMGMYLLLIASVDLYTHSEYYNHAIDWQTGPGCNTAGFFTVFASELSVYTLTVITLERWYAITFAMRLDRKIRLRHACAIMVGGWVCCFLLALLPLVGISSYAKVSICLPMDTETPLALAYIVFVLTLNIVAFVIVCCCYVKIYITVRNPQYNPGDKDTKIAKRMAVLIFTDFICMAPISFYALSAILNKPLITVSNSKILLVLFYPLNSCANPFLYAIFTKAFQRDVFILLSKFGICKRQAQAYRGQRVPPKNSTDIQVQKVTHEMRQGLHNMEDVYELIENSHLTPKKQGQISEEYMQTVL

The assay has as its target Thyrotropin receptor (Homo sapiens) (UniProt P16473). The experiment in a line: qHTS for antagonists of the Thyroid Stimulation Hormone Receptor: Hit Validation in Primary Screen. Note: nearly all actives have a fitted effect of over 80% in size. To be noted: TSHR-expressing cells, cAMP antagonist mode; series mostly up to 58 µM. The procedure, abridged: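 Competitive HTRF detected cAMP in lysates of TSHR cells, read 30 minutes after antibody and d2 addition at room temperature. Before lysis, cells had 2 hours at 37 deg C with compound plus EC80 TSH, 4nM final.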
(qHTS replaces the single test concentration by a dilution series.)
In the case of `CCOc1cc(C(=O)NC2CC(C)(C)NC(C)(C)C2)cc(OCC)c1OCC`, the Potency entry was “inactive”. Take `O=C(N[C@H]1C/C=C\C(c2ccc(F)cc2)N(Cc2ccccc2)C(=O)C1)OCC1c2ccccc2-c2ccccc21` (stereo not given in full): the Potency result is “inactive”. For `CCc1nnc(NC(=O)c2ccc(Cl)c(S(=O)(=O)N3CCc4ccccc43)c2)s1` the value was 7.57 µM (active).

Turning to `CS(=O)(=O)c1ncc(Cl)c(C(=O)Nc2ccc3ccccc3c2)n1`, the Potency is 30.1 µM (active). Regarding `N#Cc1c(C(F)(F)F)cc(-c2ccc(Cl)cc2)[nH]c1=O`, the Potency is 10.7 µM (active). For `CC(C)OCCCn1c(=O)c2ccccc2n2c(CCC(=O)NC3CCN(Cc4ccccc4)CC3)nnc12` the value was “inactive”. For `COc1ccc(CNC(=O)C(C)OC(=O)c2cccs2)cc1` (stereo not given) the value was “inactive”; for `CC1=CCC2C(=O)N(c3ccc(C(=O)Nc4ccccc4Cl)cc3)C(=O)C2C1` (stereo not given), “inactive”.

For the molecule `O=C(Nn1cnnc1)C(c1ccccc1)c1ccccc1`, the Potency result was “inactive”.

As for `CSc1ccccc1OCc1cc(C(=O)NC2CCc3ccccc32)no1` (stereo not given), the Potency result was “inactive”.

In the case of `CCC(C)Sc1ccc(-c2nc3ccc(C)cn3c2NCc2ccccc2)cc1OC` (stereo not given), the Potency is 21.3 µM (active). For `CCOC(=O)COc1ccccc1/C=C\[N+](=O)[O-]` the value was 30.1 µM (active). For `COc1ccc(Cl)cc1NC(=O)C1CCN(C(=O)C2CC(=O)N(c3ccc(C)cc3)C2)CC1` (stereo not given), the Potency result is “inactive”. Take `COc1ccc(Br)cc1/C=N/NC(=O)CN1CCCCC1`: the Potency entry is “inactive”. Consider `O=[N+]([O-])c1cc(Br)c(O)c(/C=N/Nc2nc3ccccc3s2)c1`, for which the Potency was 2.39 µM (active).

`COc1ccc(NS(=O)(=O)c2cc(NC(=O)/C=C/c3cc(OC)ccc3OC)ccc2N2CCCCC2)cc1`: the Potency entry was “inactive”. As for `Cc1onc(-c2ccccc2)c1NC(=O)N(Cc1ccccc1)C(C)C`, the Potency result was “inactive”. Take `Cc1ccc(-n2nc3c(=O)n(C(C)C(=O)NC4CC4)nc(C)c3c2C)cc1` (stereo not given): the Potency entry was “inactive”.

Regarding `COc1ccc(CN2CCCN(C)CC2)c(OC)c1C`, the Potency result was “inactive”.

As for `Fc1ccc2[nH]c3c(N4CCN(Cc5ccc6c(c5)OCO6)CC4)ncnc3c2c1`, the Potency is 23.9 µM (active).

As to `CCOc1cc(N2CCOCC2)c(OCC)cc1NC(=O)c1cccc(S(=O)(=O)N2CCOCC2)c1`, the Potency is 9.53 µM (active). For `Cc1ccc(-n2[nH]c(C)c(/C=N/Nc3ccc([N+](=O)[O-])cc3[N+](=O)[O-])c2=O)cc1C` the value was 2.39 µM (active); for `CC1Cc2ccccc2N1C(=O)COC(=O)/C=C/c1cccc(F)c1` (stereo not given), 30.1 µM (active). On to `O=C(c1cc(COc2cccc3cnccc23)on1)N1CCCC(CCCO)C1` (stereo not given), for which the Potency is 13.5 µM (active).

Take `O=C1NC(=S)SC1=C1CCCCCC1`: the Potency is 30.1 µM (active).

Regarding `CN(C)c1ccc(NC(=O)Oc2ccccc2)cc1`, the Potency entry is “inactive”. For the molecule `Cn1c(N)c(Sc2ccccc2[N+](=O)[O-])c(=O)n(C)c1=O`, the Potency entry was “inactive”.

On to `CSCc1cc(N2CCOCC2)nc(SCc2ccc(Cl)cc2Cl)n1`, for which the Potency result was “inactive”. On to `COc1cc(OC)c(NC(=O)Cn2cnc3sc(C)c(S(=O)(=O)N4CCOCC4)c3c2=O)cc1Cl`, for which the Potency result is “inactive”. Regarding `COc1ccc(CCNC(=O)c2ccc(Cl)c(S(=O)(=O)N3CCCCCC3)c2)cc1`, the Potency is 16.9 µM (active). With `CC(=O)Nc1nc(C)c(Oc2ccc(C)cc2)c(=O)[nH]1`, the Potency entry was “inactive”. Turning to `O=c1[nH]cccc1-c1nc2ccccc2n1Cc1ccc(F)cc1`, the Potency result was “inactive”. For `CC[C@@H](C(=O)[C@@H](C)[C@@H](O)[C@H](C)CCc1ccc(C)c(O)c1C(=O)O)[C@H]1O[C@](CC)([C@H]2CC[C@](O)(CC)[C@H](C)O2)C[C@@H]1C` the value was 4.78 µM (active); for `Cc1ccc(-n2c(Cl)c(Cl)nc(Cl)c2=O)cc1`, 26.9 µM (active); for `O=C(CCc1ccccc1)N1CCN(Cc2ccc(F)cc2Cl)CC1`, “inactive”. Consider `CC(C)S(=O)(=O)C1=NSC2=NC(=O)/C(=C\c3ccc(-c4ccccc4)o3)C(=N)N21`, for which the Potency is 3.79 µM (active). As for `O=[N+]([O-])c1ccc(Sc2cccc[n+]2[O-])c2nonc12`, the Potency is 8.49 µM (active). For `Cc1ccc(S(=O)(=O)N2CCN(C(=O)Cc3ccsc3)CC2)c(C)c1` the value was “inactive”. For the molecule `CC1(C)CC(=O)c2c(nc3ccccc3c2N)C1`, the Potency result was “inactive”.

On to `CCC(C)NC(=O)CN1C(=O)CSc2ccc(S(=O)(=O)N3CCCC3)cc21` (stereo not given), for which the Potency entry was “inactive”. Take `NC(=O)CSc1oc(-c2ccco2)nc1S(=O)(=O)c1ccccc1`: the Potency result was “inactive”. As to `O=C(O)c1nn(CC(=O)N2CCN(c3ncc(C(F)(F)F)cc3Cl)CC2)c(=O)c2ccccc12`, the Potency is 21.3 µM (active). Take `CC(=O)OCCNc1cc(Sc2nc3ccccc3[nH]2)c2nonc2c1[N+](=O)[O-]`: the Potency is 26.9 µM (active). For the molecule `O=C(Nc1ccc(Br)cc1)c1cccc(S(=O)(=O)Nc2cnc3ccccc3c2)c1`, the Potency was 21.3 µM (active). For `Cc1nn(Cc2ccc(Cl)cc2)c(C)c1NC(=O)c1noc2c1CCc1ccccc1-2` the value was 16.9 µM (active). `O=C(NC1CCOc2ccccc21)c1ccccn1` (stereo not given): the Potency result was “inactive”. Consider `O=S(=O)(Nc1cccc(-n2cnnn2)c1)c1ccccc1C(F)(F)F`, for which the Potency entry was “inactive”. For `CCOc1ccc2nc(NC(=O)c3ccc(OCC4CCCO4)cc3)sc2c1` (stereo not given) the value was 30.1 µM (active); for `COc1ccc(CN(C)C(=O)COC(=O)c2ccc(-c3ccccc3)cc2)c(OC)c1OC`, 23.9 µM (active). On to `Nc1ccc(C(=O)NC2CCSc3ccccc32)cc1[N+](=O)[O-]` (stereo not given), for which the Potency entry is “inactive”.

For the molecule `O=c1/c(=C/c2ccc(O)c([N+](=O)[O-])c2)sc2nc3ccccc3n12`, the Potency is 3.79 µM (active). For `Cc1ccc(C)c(N2CCN(S(=O)(=O)c3ccc4c(c3)CC(C)N4C(=O)C3CC3)CC2)c1` (stereo not given) the value was “inactive”; for `CSc1nc(N)nc(SCC(=O)Nc2ccc(Cl)cc2)c1C#N`, 30.1 µM (active); for `CC(C)C1Nc2ccc(C(=O)N3CCN(c4ccccn4)CC3)cc2NC1=O` (stereo not given), “inactive”. For `O=C(Nc1nnc(C(F)(F)F)s1)c1ccc(Br)s1` the value was 10.7 µM (active); for `COc1ccc(-c2csc(NC(=O)c3ccccc3NS(=O)(=O)c3ccc(F)c(F)c3)n2)cc1`, 5.36 µM (active); for `O=c1[nH]c(=S)[nH]c2c1CN(Cc1ccc(F)cc1)CC2`, “inactive”.

For `CCN(C(=O)CSc1nnc(-c2ccccc2)o1)c1c(N)n(Cc2ccccc2)c(=O)[nH]c1=O`, the Potency result is “inactive”. For `Cc1c(C(=O)Nc2ccc3c(c2)OCCO3)sc2nc(-c3ccccc3)cn12` the value was 30.1 µM (active); for `Cc1ccccc1N1CCN(C2CCCN(C(=O)c3cnsn3)C2)CC1` (stereo not given), “inactive”. As to `CC(C)C(=O)Nc1c(-c2ccc(Cl)cc2)c(=O)c2ccccc2n1C`, the Potency result was “inactive”. Regarding `O=C(Nc1nc(-c2cccs2)c(-c2cccs2)s1)C1CCCC1`, the Potency is 19 µM (active).

With `CCCCNC(=O)c1sc(=S)n2c1[nH]c(=O)c1ccccc12`, the Potency was 4.78 µM (active). For `O=C(COCc1cc(-c2cccs2)on1)NC1CCCCC1` the value was “inactive”. For `O=S(=O)(Nc1cc(Cl)ccc1-n1cncn1)c1cc(Br)ccc1Br` the value was 15.1 µM (active); for `CCN(CCCNC(=O)Cn1ncc2c([nH]c3ccc(C)cc32)c1=O)c1cccc(C)c1`, “inactive”; for `Cc1ccccc1C(=O)Nc1nnc(SCC(=O)NC2CC2)s1`, “inactive”.

Regarding `Cc1cc(Cl)c(S(=O)(=O)N2CCSCC2)cc1OCC(=O)NC1CCCCC1`, the Potency is 23.9 µM (active). For `C/C(=N\NC(=O)c1cccc(Cl)c1)C1C(=O)c2ccccc2C1=O` the value was 12 µM (active). For `COCCNc1cnn(-c2ccccc2)c(=O)c1Cl` the value was “inactive”; for `CCOc1ccc(-c2csc(/C(C#N)=C\c3ccc(O)c([N+](=O)[O-])c3)n2)cc1`, 6.01 µM (active). For `Cc1ccc(NC(=O)Cn2ncc3c([nH]c4ccccc43)c2=O)cc1Cl` the value was “inactive”. In the case of `O=C(NC1CCCCC1)c1cc(-c2ccccc2O)on1`, the Potency entry was “inactive”.

Regarding `O=C1C(SCCO)=C(SCCO)C(=O)c2ccccc21`, the Potency is 3.38 µM (active).

Turning to `Cc1ccccc1NC(=O)CCc1c(C)nn(-c2ccc(N3CCOCC3)nn2)c1C`, the Potency entry is “inactive”.

As for `CS(=O)(=O)N1CCc2cc(C(=O)Nc3ccc(COCC(F)(F)F)cc3)ccc21`, the Potency entry is “inactive”. As to `CCc1ccc(-c2cc(C)no2)cc1S(=O)(=O)N1CCN(c2ccccn2)CC1`, the Potency is 30.1 µM (active). With `C1=C(CCNc2ncnc3c2[nH]c2ccccc23)CCCC1`, the Potency was 23.9 µM (active). For `O=C(Nc1ccc(Cl)cc1)c1cc2c(cc1O)[nH]c1ccccc12` the value was 3.01 µM (active); for `Cc1cc(C#N)c(SCC(N)=O)nc1-c1ccc(F)cc1`, “inactive”; for `CC(=O)Oc1c(I)cc(I)cc1C(=O)Nc1ccc(Cl)cc1`, 1.9 µM (active).

On to `Cc1cc(-n2c(C)cc(C(=O)CSc3[nH]c(=O)cc(C(F)(F)F)c3C#N)c2C)no1`, for which the Potency was 9.53 µM (active). Consider `COc1cc(NC(=O)Cn2nc(C(F)(F)F)c(Br)c2C)cc([N+](=O)[O-])c1`, for which the Potency was 26.9 µM (active).

As for `COc1cc2ccccc2cc1C(=O)N1CCCC1`, the Potency entry was “inactive”. For `O=C(Nc1ccc(Cl)c(Cl)c1)Nc1ccccc1O`, the Potency was 21.3 µM (active). For `CNc1c(NC(=O)c2ccc3c(c2)OCO3)c(=O)oc2ccccc12` the value was “inactive”. For `O=c1c2nncn2c2cccnc2n1CCNc1ncc(C(F)(F)F)cc1Cl` the value was “inactive”. Turning to `CC(=O)c1cccc(NC(=O)c2sc3nc4n(c(=O)c3c2C)CCCC4)c1`, the Potency entry is “inactive”.

As for `CCOc1ccc(N(CC(=O)NCc2ccc(F)cc2)C(=O)CCC(=O)Nc2nccs2)cc1`, the Potency result was “inactive”. For `CCOC(=O)N1CCN(C(=O)CCc2ccccc2)CC1` the value was “inactive”; for `COc1ccc(/C=C/C(=O)c2ccc(NS(=O)(=O)c3ccc(C)cc3)cc2)cc1O`, 23.9 µM (active). For `COc1cccc(CNC(=O)c2nnn(CC(=O)Nc3cc(Cl)ccc3C)c2N)c1` the value was “inactive”; for `O=C1S/C(=C\c2ccc(O)c([N+](=O)[O-])c2)C(=O)N1c1ccccc1Cl`, 9.53 µM (active). For `CCN(c1ccccc1)S(=O)(=O)c1ccc(NCC2COc3ccccc3O2)nc1` (stereo not given) the value was “inactive”; for `O=C(O)c1ccc(Cl)cc1Nc1nc2cc(Cl)ccc2o1`, 26.9 µM (active); for `Cc1ccc(N2C(=O)C3C4C=CC(CC4)C3C2=O)cc1Cl` (stereo not given), “inactive”.

`CC(C)COc1cccc(-c2cc(C(=O)Nc3ccon3)c3ccccc3n2)c1`: the Potency entry was “inactive”. For `COc1ccc(C2c3ccc(O)cc3Oc3ncn(Cc4ccco4)c(=N)c32)cc1` (stereo not given) the value was “inactive”; for `CN(C)C(=O)[C@H]1C[C@H]1[C@@H](O)[C@H](CO)NC(=O)[C@H](COCc1ccccc1)NC(=O)OC(C)(C)C`, “inactive”; for `COC(CNC(=O)c1cn(C)c2ccc(S(=O)(=O)N3CCOCC3)cc2c1=O)OC`, “inactive”.
